Compounds with a hit are over-represented: about 6.7% of the library has one in this group of screens.
T cruzi growth-1 = T. cruzi intracellular proliferation inhibitors, primary screen, cell-based, beta-gal Tulahuen parasites, NIH3T3 host, luminescence; 5.9% of 77,000 active; inhibition, % at 8.34 µM; T. cruzi beta-gal in NIH3T3, GalScreen luminescence, 90 h;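 active = mean inhibition above about 93%, with at least 55% of replicates each passing it, limit read from the data, passing the limit was not always enough; inconclusive = only one of those two conditions holds; inactive = neither condition holds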
C diff growth = C. difficile growth inhibitors, primary screen, HTS; Clostridium difficile clinical isolate growth, OD600, 24 h; hits give low values; growth activity, negative = inhibition, % at 16 µg/mL (by protocol); 0.25% of 86,000 active;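 active = mean growth activity at or below -80% and every replicate also at or below -80%; inconclusive = mean at or below -80% but some replicate above -80%; inactive = mean growth activity above -80%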;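 also: 0% = DMSO wells and -100% = levofloxacin 16 µg/mL wells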
Pf Dd2 growth = P. falciparum Dd2 growth inhibitors, primary screen, SYBR Green fluorescence, single dose replicates. 72 h; hits give low values. activity change, % at 10 µM. 2.3% of 94,000 active. AID 1159554, 2015; in the data active = activity change below about -80%; inconclusive = no clear call, values can overlap the other calls
T cruzi growth-2 = T. cruzi intracellular proliferation inhibitors, confirmation, cell-based, NIH3T3 host, beta-gal parasite, luminescence, cherry-pick; shares compounds with T cruzi growth-1; T. cruzi beta-gal in NIH3T3, GalScreen luminescence, 90 h; inhibition, % at 8.35 µM; 72% of 5,600 active;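 active = mean replicate inhibition above about 95% and at least 55% of replicates individually reaching it, limit read from the data; inconclusive = only one of the two criteria is met; inactive = neither criterion is met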
T cruzi growth-3 = inhibitors of intracellular T. cruzi replication, confirmation, NIH3T3 host cells, beta-gal parasites, cherry-pick, set 2 | shares compounds with T cruzi growth-1 | T. cruzi beta-gal in NIH3T3, GalScreen luminescence, 90 h | inhibition, % at 2.09 µM | 21% of 5,600 active;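 active = mean inhibition above about 95%, with at least 55% of replicates also reaching it, limit read from the data; inconclusive = meets just one of the two conditions; inactive = meets neither condition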;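 also: plate controls were neutral control median for no effect and positive control median for full effect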
NIH3T3 tox = cytotoxicity in mouse NIH/3T3 fibroblasts, confirmation, cytotoxicity control for T. cruzi proliferation inhibitor project, cell-based, cherry-pick, single point. NIH/3T3 viability, CellTiter-Glo ATP luminescence, 90 h. cytotoxicity (signal decrease), % at 8.35 µM. 14% of 5,600 active. shares compounds with T cruzi growth-1. AID 651742, 2012;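 active = mean signal decrease across replicates above about 35% based on untreated-well scatter, with enough replicates individually passing, limit read from the data; inconclusive = no rule stated though some were filed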;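 also: 0% = median of neutral control wells and 100% = median of positive control wells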
3T3 cytotox 2 = NIH/3T3 fibroblast cytotoxicity, confirmation, cytotoxicity control, cell-based, cherry-pick, single point, set 2. shares compounds with T cruzi growth-1. NIH/3T3 viability, CellTiter-Glo ATP luminescence, 90 h. inhibition, % at 24.9 µM. 56% of 5,600 active. AID 651744, 2012;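 active = mean loss of cell viability signal at or above a set limit, and enough replicates individually reaching it; inconclusive = meets only the mean limit or only the replicate share; inactive = meets neither condition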;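 also: 0% = median of neutral control wells and 100% = median of positive control wells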
* hit, by the source's call; ? = inconclusive; . = no result given.

SMILES | T cruzi growth-1 | C diff growth | Pf Dd2 growth | T cruzi growth-2 | T cruzi growth-3 | NIH3T3 tox | 3T3 cytotox 2
CN1[C@@H]2c3ccc(-c4cccc(F)c4)c(=O)n3C[C@@H]2[C@@H](CO)[C@@H]1C(=O)NCc1ccccn1 | 77 | -5 | . | . | . | . | .
Cc1ccc(S(=O)(=O)Nc2ccc3c(c2)C(=O)N([C@@H](C)CO)C[C@@H](C)[C@H](CN(C)S(=O)(=O)c2ccccc2)OCCCC[C@@H](C)O3)cc1 | 105* | -14 | -51 | 106* | 72 | 7 | 23
CO[C@H]1CN(C)C(=O)c2ccc(NC(=O)C3CC3)cc2OC[C@H](C)N(C(C)=O)C[C@@H]1C | . | -7 | -18 | . | . | . | .
CCCNC(=O)N(C)C[C@@H]1Oc2ncc(C#Cc3ccncc3)cc2C(=O)N([C@@H](C)CO)C[C@@H]1C | 25 | 6 | 18 | . | . | . | .
C[C@@H]1CN([C@H](C)CO)C(=O)c2cc(NC(=O)C3CCCCC3)ccc2O[C@@H](C)CCCCO[C@@H]1CN(C)C(=O)c1ccncc1 | 23 | -3 | -14 | . | . | . | .
CC(C)CC#Cc1ccc2c(c1)O[C@@H](CN(C)C(=O)Nc1ccccc1)[C@@H](C)CN([C@@H](C)CO)S2(=O)=O | 127* | -10 | -59 | 111* | 105* | -1 | 103*
COc1ccc(S(=O)(=O)N(C)C[C@H]2Oc3cc(C4=CCCC4)ccc3S(=O)(=O)N([C@@H](C)CO)C[C@H]2C)cc1 | 122* | -1 | -28 | 101* | 105* | 45* | 54*
C[C@@H]1CN([C@@H](C)CO)C(=O)c2cc(NS(=O)(=O)c3ccc(F)cc3)ccc2O[C@@H](C)CCCCO[C@H]1CN(C)S(=O)(=O)c1ccc(F)cc1 | 113* | -3 | -47 | 107* | 56 | 6 | -1
N#C[C@@H]1[C@@H](c2ccc(-c3cccc(F)c3)cc2)[C@@H](CO)N1S(=O)(=O)c1cccc(F)c1 | 99* | 5 | -11 | 99* | 61 | 39* | 66*
COc1ccc(NC(=O)Nc2ccc3c(c2)C(=O)N([C@@H](C)CO)C[C@@H](C)[C@H](CN(C)S(=O)(=O)c2ccc(F)cc2)OCCCC[C@@H](C)O3)cc1 | ? | 2 | -45 | 109* | 44 | -25 | 11
C[C@@H]1CN([C@H](C)CO)C(=O)Cc2cc(NS(=O)(=O)c3ccc(F)cc3)ccc2O[C@H]1CN(C)S(=O)(=O)c1ccccc1 | 3 | -5 | -7 | . | . | . | .
O=C(C[C@@H]1CC[C@H]2[C@@H](COC[C@H](O)CN2C(=O)Nc2cccc(F)c2)O1)NCc1ccccc1F | -7 | . | 4 | . | . | . | .
C[C@H](CO)N1C[C@H](C)[C@H](CN(C)C(=O)C2CC2)Oc2cc(C#Cc3ccncc3)ccc2S1(=O)=O | 105* | . | -56 | 105* | -9 | 22 | 65*
C[C@@H]1CCCCO[C@H](CN(C)C(=O)Nc2ccc(F)cc2)[C@H](C)CN([C@@H](C)CO)C(=O)c2cc(NC(=O)Nc3ccccc3)ccc2O1 | 92 | 0 | -49 | . | . | . | .
C/C=C/c1ccc([C@@H]2[C@H](CO)N3CCCCN(C(=O)Nc4ccc(F)cc4)C[C@@H]23)cc1 | 59 | 56 | 3 | . | . | . | .
C[C@@H]1CN([C@@H](C)CO)C(=O)c2cc(NC(=O)C3CCCCC3)ccc2O[C@H]1CN(C)Cc1ccc(-c2ccccc2)cc1 | 110* | . | -40 | 102* | 100* | 16 | 7
C[C@@H]1CN([C@@H](C)CO)C(=O)c2cccc(NC(=O)Nc3ccc(C(F)(F)F)cc3)c2O[C@H]1CN(C)S(=O)(=O)c1ccc(Cl)cc1 | ? | . | -73 | . | . | . | .
CC(C)CC#Cc1ccc2c(c1)O[C@@H](CN(C)C(=O)Nc1ccccc1)[C@H](C)CN([C@@H](C)CO)S2(=O)=O | 121* | -17 | -30 | 107* | 76 | 28 | 78*
C[C@@H]1CCCCO[C@H](CN(C)Cc2ccc(C(F)(F)F)cc2)[C@@H](C)CN([C@H](C)CO)C(=O)c2cc(NC(=O)Nc3cccc4ccccc34)ccc2O1 | ? | 4 | 34 | 107* | 87 | 15 | 6
CCNC(=O)C[C@@H]1CC[C@@H]2[C@H](COC[C@@H](O)CN2C(=O)C2CC2)O1 | 18 | 5 | 8 | . | . | . | .
COc1ccccc1CNC(=O)C[C@H]1CC[C@@H]2[C@H](COC[C@@H](O)CN2Cc2ccccc2)O1 | . | 5 | -2 | . | . | . | .
CCN1[C@H](C(=O)NCc2ccc(F)cc2)[C@@H](CO)[C@@H]2Cn3c(ccc(-c4ccccc4OC)c3=O)[C@@H]21 | 104* | 10 | . | 69 | 18 | 17 | 3
CC(C)NC(=O)Nc1ccc2c(c1)C(=O)N([C@H](C)CO)C[C@H](C)[C@@H](CN(C)Cc1ccc(Cl)c(Cl)c1)OCCCC[C@H](C)O2 | . | 11 | . | . | . | . | .
O=C(C[C@@H]1CC[C@H]2[C@@H](COC[C@H](O)CN2C(=O)Nc2ccc(F)cc2)O1)NC1Cc2ccccc2C1 | 60 | . | -3 | . | . | . | .
C[C@H](C(=O)N(C)C[C@H]1OCc2ccccc2-c2c(n(C)c3ccccc23)C(=O)N([C@@H](C)CO)C[C@@H]1C)c1ccccc1 | . | 5 | -69 | . | . | . | .
SMILES | T cruzi growth-1 | C diff growth | Pf Dd2 growth | T cruzi growth-2 | T cruzi growth-3 | NIH3T3 tox | 3T3 cytotox 2
C[C@H](CO)N1C[C@H](C)[C@@H](CN(C)Cc2cncnc2)Oc2ncc(/C=C/c3ccccc3)cc2C1=O | 62 | -12 | -35 | . | . | . | .
C/C=C/c1ccc2c(c1)O[C@H](CN(C)CC1CC1)[C@H](C)CN([C@H](C)CO)S2(=O)=O | 79 | 3 | -20 | . | . | . | .
COCCNC(=O)[C@H]1[C@H](CO)[C@H]2Cn3c(ccc(-c4ccccc4F)c3=O)[C@H]2N1C(=O)C1CC1 | 63 | -7 | 13 | . | . | . | .
COc1ccccc1CNC(=O)C[C@H]1CC[C@H]2[C@@H](COC[C@@H](O)CN2Cc2cccc(-c3ccncc3)c2)O1 | 113* | -5 | . | 82 | 82 | 6 | 31*
C[C@@H]1CCCCO[C@@H](CN(C)Cc2ccc(C(F)(F)F)cc2)[C@H](C)CN([C@H](C)CO)C(=O)c2cc(NC(=O)Nc3cccc4ccccc34)ccc2O1 | ? | 6 | -4 | 105* | 115* | 30 | 14
C[C@@H]1CN([C@@H](C)CO)C(=O)c2c(c3ccccc3n2C)-c2ccccc2CO[C@H]1CN(C)Cc1ccc(Oc2ccccc2)cc1 | . | 51 | -78 | . | . | . | .
CN1[C@@H]2c3ccc(C4=CCCC4)c(=O)n3C[C@H]1[C@H](CO)[C@H]2C(=O)N1CCOCC1 | -16 | 3 | 4 | . | . | . | .
CC(=O)N1CC[C@@H]2[C@H](CO)Nc3ccc(-c4cccc(F)c4)cc3[C@@H]21 | 66 | -6 | 25 | . | . | . | .
C[C@@H]1CN([C@@H](C)CO)S(=O)(=O)c2ccc(C3=CCCC3)cc2O[C@H]1CN(C)CC1CCCC1 | 107* | 2 | -64 | 97* | 82 | 41* | 105*
